Test results published in paper PMC7862700, “An all-to-all approach to the identification of sequence-specific readers for epigenetic DNA modifications on cytosine”.

Columns and labels:
Assay in all cases: DAPPL (digital affinity profiling via proximity ligation, sequencing); 10 mM Tris-HCl pH 7.5, 50 mM NaCl, 1 mM DTT, 4% glycerol, room temperature, 30 min; GST-TFs on glutathione beads, 16-mer random dsDNA library, 0.1% formaldehyde crosslink after washing; high values mean tight binding
FEV = molecular target: T1, FEV (Homo sapiens, UniProt Q99581 1-238); settings: protein: recombinant; tags: N-terminal GST; dsDNA, one strand shown
T1 sequence: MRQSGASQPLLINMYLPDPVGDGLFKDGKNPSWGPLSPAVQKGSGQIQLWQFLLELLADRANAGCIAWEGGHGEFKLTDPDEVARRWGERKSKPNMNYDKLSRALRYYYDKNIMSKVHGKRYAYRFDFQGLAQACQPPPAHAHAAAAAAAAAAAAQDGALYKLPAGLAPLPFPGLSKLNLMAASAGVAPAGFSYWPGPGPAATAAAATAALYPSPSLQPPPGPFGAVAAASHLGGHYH
Procedure, shortened: (§1)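 Human transcription factors carrying a GST fusion were produced in yeast, bound to glutathione beads, tagged with DNA barcodes and pooled together with a tag-only sample. Each pool was held with 200 nmole of a random double-stranded 16-mer DNA library in Tris/NaCl/DTT/glycerol buffer for 30 min at room temperature, then washed, crosslinked in 0.1% formaldehyde, proximity-ligated with BsaI/T4 ligase (1 h, 37 °C), PCR-amplified and sequenced on an Illumina NextSeq500. Binding signal is the read frequency of each hexamer for a given factor divided by its frequency in the tag-only sample.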

ETV5 = ETV5 (Homo sapiens, UniProt P41161 1-510); settings: protein: recombinant; tags: N-terminal GST; dsDNA, one strand shown
Chain of ETV5 (P41161 whole entry): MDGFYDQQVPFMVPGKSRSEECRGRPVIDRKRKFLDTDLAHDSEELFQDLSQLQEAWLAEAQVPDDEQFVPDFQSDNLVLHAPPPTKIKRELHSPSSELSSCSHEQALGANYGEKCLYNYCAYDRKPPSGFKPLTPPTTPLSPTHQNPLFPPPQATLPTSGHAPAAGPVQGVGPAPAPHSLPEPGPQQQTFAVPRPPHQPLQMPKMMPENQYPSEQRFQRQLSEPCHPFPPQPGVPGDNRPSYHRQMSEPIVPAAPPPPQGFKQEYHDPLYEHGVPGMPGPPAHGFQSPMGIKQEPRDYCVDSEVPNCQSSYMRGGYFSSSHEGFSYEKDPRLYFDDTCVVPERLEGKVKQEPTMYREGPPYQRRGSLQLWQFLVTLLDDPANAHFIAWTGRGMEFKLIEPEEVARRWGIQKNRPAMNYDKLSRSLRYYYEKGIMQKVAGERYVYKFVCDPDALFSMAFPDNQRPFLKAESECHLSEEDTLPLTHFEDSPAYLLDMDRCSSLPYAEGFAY
Procedure, shortened: as §1

HSF1 = HSF1 (Homo sapiens, UniProt Q00613 1-529); settings: protein: recombinant; tags: N-terminal GST; chain copies: 3; dsDNA, one strand shown
Chain of HSF1 (Q00613 whole entry): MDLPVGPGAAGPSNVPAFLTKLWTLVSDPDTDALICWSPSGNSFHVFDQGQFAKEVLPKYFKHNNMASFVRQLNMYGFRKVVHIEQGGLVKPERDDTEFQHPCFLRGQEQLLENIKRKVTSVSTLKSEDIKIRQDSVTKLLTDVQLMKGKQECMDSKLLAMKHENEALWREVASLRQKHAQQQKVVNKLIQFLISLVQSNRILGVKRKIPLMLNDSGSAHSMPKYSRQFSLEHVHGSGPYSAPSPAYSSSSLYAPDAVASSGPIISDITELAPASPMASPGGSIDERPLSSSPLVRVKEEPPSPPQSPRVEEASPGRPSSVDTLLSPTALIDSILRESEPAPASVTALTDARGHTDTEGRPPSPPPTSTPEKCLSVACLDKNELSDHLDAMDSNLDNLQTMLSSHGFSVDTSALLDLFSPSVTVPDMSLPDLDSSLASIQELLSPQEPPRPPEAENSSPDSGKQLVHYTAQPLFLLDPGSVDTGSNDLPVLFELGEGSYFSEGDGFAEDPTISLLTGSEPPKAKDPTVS
Procedure, shortened: as §1

SPIC = molecular target: T2, SPIC (Homo sapiens, UniProt Q8N5J4 1-248); settings: protein: recombinant; tags: N-terminal GST; dsDNA, one strand shown
T2 sequence: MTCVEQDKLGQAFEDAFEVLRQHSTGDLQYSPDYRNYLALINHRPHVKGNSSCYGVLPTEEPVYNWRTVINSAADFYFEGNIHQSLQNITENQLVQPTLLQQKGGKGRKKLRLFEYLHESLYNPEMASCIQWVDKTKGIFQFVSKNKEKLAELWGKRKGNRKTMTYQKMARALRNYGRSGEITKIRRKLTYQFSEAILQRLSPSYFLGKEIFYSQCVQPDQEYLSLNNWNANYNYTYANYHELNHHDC
Procedure, shortened: as §1

ELF4 = ELF4 (Homo sapiens, UniProt Q99607 1-663); settings: protein: recombinant; tags: N-terminal GST; dsDNA, one strand shown
Chain of ELF4 (Q99607 whole entry): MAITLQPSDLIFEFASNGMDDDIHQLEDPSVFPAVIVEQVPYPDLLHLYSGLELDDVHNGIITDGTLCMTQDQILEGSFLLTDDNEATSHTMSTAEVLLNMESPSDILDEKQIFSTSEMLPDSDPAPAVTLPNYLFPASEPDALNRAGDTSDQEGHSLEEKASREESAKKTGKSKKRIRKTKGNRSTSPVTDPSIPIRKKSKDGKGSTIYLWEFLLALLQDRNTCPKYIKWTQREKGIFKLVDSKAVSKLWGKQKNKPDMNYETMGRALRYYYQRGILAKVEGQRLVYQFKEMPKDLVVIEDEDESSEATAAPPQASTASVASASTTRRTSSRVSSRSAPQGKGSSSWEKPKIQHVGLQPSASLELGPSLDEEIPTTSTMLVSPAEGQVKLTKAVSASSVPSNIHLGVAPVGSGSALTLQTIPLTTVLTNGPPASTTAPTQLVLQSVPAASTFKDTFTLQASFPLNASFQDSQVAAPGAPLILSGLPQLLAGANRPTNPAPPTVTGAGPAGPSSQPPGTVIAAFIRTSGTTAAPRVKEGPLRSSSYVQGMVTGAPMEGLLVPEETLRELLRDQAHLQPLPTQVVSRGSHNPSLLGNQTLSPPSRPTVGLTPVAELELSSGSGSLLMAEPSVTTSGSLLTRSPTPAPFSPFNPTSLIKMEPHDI
Procedure, shortened: as §1

ELK4 = molecular target: T3, ELK4 (Homo sapiens, UniProt P28324-2 1-405); settings: protein: recombinant; tags: N-terminal GST; dsDNA, one strand shown
T3 sequence: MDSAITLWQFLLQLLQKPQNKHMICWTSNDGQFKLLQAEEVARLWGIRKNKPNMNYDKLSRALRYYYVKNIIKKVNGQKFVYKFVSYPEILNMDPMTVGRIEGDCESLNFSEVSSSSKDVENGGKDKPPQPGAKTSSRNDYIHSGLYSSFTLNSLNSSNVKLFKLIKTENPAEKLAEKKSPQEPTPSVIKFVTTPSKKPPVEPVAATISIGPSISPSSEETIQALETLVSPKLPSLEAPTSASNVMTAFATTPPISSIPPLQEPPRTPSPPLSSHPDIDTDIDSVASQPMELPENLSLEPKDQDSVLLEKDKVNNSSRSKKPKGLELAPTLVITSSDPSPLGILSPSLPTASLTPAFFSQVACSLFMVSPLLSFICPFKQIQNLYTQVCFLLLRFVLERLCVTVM
Procedure, shortened: as §1

ETV2 = molecular target: T4, ETV2 (Homo sapiens, UniProt O00321 1-342); settings: protein: recombinant; tags: N-terminal GST; dsDNA, one strand shown
T4 sequence: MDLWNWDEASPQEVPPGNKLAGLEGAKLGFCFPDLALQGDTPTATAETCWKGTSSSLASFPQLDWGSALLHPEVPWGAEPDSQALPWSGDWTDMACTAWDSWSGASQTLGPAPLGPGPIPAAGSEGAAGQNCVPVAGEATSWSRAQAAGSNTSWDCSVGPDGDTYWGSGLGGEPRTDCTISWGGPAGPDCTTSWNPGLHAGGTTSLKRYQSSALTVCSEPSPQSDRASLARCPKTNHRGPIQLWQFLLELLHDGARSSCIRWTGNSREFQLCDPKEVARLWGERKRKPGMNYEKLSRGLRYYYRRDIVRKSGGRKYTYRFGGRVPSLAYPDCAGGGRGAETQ
Procedure, shortened: as §1

ELF3 = molecular target: T5, ELF3 (Homo sapiens, UniProt P78545 1-371); settings: protein: recombinant; tags: N-terminal GST; dsDNA, one strand shown
T5 sequence: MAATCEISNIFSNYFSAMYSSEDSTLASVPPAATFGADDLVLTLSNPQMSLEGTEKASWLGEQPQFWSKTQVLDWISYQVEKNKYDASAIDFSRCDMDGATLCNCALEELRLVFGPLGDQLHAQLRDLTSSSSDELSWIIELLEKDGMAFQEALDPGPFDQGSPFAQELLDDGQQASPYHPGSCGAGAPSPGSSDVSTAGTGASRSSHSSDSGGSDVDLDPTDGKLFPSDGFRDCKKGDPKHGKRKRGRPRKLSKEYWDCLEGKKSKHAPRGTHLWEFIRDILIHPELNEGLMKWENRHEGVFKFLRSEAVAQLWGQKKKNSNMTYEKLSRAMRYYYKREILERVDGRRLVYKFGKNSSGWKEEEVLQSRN
Procedure, shortened: as §1

CRX = CRX (Homo sapiens, UniProt O43186 1-299); settings: protein: recombinant; tags: N-terminal GST; dsDNA, one strand shown
Chain of CRX (O43186 whole entry): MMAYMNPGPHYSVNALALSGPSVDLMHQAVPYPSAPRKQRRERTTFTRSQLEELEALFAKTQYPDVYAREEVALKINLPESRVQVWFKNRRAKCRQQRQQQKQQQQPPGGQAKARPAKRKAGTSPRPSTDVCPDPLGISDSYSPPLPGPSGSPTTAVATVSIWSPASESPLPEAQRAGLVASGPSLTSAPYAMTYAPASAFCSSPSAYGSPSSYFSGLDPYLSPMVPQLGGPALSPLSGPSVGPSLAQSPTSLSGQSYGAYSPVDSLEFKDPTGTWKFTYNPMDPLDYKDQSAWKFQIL
Procedure, shortened: as §1

ETV1 = ETV1 (Homo sapiens, UniProt P50549 1-477); settings: protein: recombinant; tags: N-terminal GST; dsDNA, one strand shown
Chain of ETV1 (P50549 whole entry): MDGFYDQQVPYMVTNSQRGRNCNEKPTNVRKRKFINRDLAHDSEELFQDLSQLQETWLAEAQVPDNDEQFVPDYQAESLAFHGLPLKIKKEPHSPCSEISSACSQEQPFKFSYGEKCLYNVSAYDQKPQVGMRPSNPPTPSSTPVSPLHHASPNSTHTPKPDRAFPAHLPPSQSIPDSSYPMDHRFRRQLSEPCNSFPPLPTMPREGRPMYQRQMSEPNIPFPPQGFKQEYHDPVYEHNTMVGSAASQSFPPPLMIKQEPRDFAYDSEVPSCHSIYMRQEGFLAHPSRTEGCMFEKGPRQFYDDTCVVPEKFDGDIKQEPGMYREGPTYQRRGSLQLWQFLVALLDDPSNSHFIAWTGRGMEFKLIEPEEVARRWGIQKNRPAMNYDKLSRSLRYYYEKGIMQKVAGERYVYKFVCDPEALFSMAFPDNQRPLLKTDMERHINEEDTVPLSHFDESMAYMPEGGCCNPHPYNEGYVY
Procedure, shortened: as §1

ERF = molecular target: T6, ERF (Homo sapiens, UniProt P50548 1-548); settings: protein: recombinant; tags: N-terminal GST; dsDNA, one strand shown
T6 sequence: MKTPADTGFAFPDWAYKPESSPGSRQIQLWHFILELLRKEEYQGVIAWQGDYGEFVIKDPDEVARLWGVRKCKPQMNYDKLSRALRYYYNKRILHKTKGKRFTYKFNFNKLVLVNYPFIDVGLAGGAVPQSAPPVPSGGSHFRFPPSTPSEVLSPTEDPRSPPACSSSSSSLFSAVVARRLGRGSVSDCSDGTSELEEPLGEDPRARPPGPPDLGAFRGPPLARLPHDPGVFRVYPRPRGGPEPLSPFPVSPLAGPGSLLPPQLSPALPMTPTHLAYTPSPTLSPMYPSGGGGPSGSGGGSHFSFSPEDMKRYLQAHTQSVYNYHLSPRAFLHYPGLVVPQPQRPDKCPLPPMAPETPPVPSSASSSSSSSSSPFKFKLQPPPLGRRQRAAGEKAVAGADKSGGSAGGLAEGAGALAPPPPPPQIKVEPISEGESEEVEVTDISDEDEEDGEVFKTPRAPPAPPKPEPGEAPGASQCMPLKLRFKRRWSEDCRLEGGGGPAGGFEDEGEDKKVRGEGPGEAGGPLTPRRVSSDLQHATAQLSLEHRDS
Procedure, shortened: as §1

ETV3L = molecular target: T7, ETV3L (Homo sapiens, UniProt Q6ZN32 1-361); settings: protein: recombinant; tags: N-terminal GST; dsDNA, one strand shown
T7 sequence: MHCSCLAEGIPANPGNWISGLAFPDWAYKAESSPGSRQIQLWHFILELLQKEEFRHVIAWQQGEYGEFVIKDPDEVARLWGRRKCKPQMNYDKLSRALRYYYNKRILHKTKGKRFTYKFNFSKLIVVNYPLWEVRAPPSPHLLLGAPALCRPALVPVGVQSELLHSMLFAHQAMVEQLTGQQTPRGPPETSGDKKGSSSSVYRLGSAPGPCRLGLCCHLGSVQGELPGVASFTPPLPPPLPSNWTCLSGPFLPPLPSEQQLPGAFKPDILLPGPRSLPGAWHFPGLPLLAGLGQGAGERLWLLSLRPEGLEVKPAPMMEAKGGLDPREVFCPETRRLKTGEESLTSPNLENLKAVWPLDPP
Procedure, shortened: as §1

ETS2 = molecular target: T8, ETS2 (Homo sapiens, UniProt P15036 1-469); settings: protein: recombinant; tags: N-terminal GST; dsDNA, one strand shown
T8 sequence: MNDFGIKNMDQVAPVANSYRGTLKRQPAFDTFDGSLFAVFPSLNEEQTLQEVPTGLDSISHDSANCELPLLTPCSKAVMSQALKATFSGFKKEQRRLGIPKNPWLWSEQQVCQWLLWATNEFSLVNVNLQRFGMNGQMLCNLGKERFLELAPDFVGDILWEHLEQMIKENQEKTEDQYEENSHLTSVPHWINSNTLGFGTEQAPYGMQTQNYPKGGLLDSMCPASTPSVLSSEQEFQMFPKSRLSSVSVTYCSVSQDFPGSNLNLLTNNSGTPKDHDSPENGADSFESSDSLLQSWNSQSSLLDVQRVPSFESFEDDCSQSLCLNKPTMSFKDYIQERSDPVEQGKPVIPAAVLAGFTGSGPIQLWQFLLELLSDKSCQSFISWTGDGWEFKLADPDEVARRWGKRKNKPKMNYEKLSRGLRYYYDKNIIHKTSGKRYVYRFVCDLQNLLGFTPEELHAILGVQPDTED
Procedure, shortened: as §1

SPDEF = molecular target: T9, SPDEF (Homo sapiens, UniProt O95238 1-335); settings: protein: recombinant; tags: N-terminal GST; dsDNA, one strand shown
T9 sequence: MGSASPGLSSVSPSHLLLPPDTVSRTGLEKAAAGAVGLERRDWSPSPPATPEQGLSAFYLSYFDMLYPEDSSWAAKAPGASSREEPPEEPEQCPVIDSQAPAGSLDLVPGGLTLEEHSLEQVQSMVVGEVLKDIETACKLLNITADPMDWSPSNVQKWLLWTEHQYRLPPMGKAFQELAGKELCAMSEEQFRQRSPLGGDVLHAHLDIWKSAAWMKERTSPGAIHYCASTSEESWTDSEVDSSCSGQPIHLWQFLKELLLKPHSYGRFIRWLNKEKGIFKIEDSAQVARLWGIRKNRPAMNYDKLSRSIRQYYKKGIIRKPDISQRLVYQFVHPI
Procedure, shortened: as §1

ETV7 = molecular target: T10, ETV7 (Homo sapiens, UniProt Q9Y603 1-341); settings: protein: recombinant; tags: N-terminal GST; dsDNA, one strand shown
T10 sequence: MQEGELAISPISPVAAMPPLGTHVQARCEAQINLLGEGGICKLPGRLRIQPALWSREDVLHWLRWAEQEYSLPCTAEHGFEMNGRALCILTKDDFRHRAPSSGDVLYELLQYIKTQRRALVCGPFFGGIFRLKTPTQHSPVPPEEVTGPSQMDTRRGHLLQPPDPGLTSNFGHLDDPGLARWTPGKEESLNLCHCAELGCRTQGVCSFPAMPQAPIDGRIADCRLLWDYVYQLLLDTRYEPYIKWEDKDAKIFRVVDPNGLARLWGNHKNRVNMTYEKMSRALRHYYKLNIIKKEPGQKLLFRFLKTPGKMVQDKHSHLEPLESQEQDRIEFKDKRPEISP
Procedure, shortened: as §1

ELF5 = molecular target: T11, ELF5 (Homo sapiens, UniProt Q9UKW6-2 1-255); settings: protein: recombinant; tags: N-terminal GST; dsDNA, one strand shown
T11 sequence: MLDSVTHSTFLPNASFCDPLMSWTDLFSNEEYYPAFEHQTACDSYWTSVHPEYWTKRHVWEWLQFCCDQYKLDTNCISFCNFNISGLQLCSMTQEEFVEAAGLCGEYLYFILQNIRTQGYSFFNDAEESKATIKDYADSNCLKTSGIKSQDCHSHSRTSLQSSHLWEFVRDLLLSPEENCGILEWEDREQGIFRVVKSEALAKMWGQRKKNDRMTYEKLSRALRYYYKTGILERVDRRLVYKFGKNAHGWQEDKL
Procedure, shortened: as §1

ETV3 = molecular target: T12, ETV3 (Homo sapiens, UniProt P41162-2 1-143); settings: protein: recombinant; tags: N-terminal GST; dsDNA, one strand shown
T12 sequence: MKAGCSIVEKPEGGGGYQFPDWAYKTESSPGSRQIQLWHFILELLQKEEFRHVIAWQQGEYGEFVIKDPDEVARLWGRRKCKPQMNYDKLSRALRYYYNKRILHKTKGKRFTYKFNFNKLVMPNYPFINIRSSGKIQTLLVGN
Procedure, shortened: as §1

ETV6 = ETV6 (Homo sapiens, UniProt P41212 1-452); settings: protein: recombinant; tags: N-terminal GST; dsDNA, one strand shown
Chain of ETV6 (P41212 whole entry): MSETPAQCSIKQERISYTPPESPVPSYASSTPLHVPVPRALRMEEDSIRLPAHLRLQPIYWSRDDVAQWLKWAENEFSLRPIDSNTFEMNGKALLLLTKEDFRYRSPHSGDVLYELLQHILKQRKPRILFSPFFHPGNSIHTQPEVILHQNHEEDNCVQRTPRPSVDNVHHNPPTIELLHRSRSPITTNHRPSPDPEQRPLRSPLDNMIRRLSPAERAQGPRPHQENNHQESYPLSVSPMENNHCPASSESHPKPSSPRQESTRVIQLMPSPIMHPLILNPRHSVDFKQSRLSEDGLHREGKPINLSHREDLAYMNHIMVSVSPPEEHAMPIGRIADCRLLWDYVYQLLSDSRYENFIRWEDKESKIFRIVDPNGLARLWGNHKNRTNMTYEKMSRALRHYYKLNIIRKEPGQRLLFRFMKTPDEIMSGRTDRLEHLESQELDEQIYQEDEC
Procedure, shortened: as §1

For AGAATT, the binding signal (FEV) was 1.08 fold enrichment (6-mer frequency, TF over GST control), the binding signal (ETV5) was 1.13 fold enrichment (6-mer frequency, TF over GST control) and the binding signal (HSF1) was 2.2 fold enrichment (6-mer frequency, TF over GST control). For the same sequence, the binding signal (SPIC) was 1.24 fold enrichment (6-mer frequency, TF over GST control), the binding signal (ELF4) was 1.24 fold enrichment (6-mer frequency, TF over GST control) and the binding signal (ELK4) was 1.2 fold enrichment (6-mer frequency, TF over GST control). The binding signal (ETV2) was 1.06 fold enrichment (6-mer frequency, TF over GST control), the binding signal (ELF3) was 1.04 fold enrichment (6-mer frequency, TF over GST control) and the binding signal (CRX) was 1.76 fold enrichment (6-mer frequency, TF over GST control). For the same sequence, the binding signal (ETV1) was 1.16 fold enrichment (6-mer frequency, TF over GST control), the binding signal (ERF) was 1.17 fold enrichment (6-mer frequency, TF over GST control) and the binding signal (ETV3L) was 1.17 fold enrichment (6-mer frequency, TF over GST control). The binding signal (ETS2) was 1.14 fold enrichment (6-mer frequency, TF over GST control), the binding signal (SPDEF) was 1.05 fold enrichment (6-mer frequency, TF over GST control) and the binding signal (ETV7) was 1.13 fold enrichment (6-mer frequency, TF over GST control). The binding signal (ELF5) was 1.1 fold enrichment (6-mer frequency, TF over GST control), the binding signal (ETV3) was 1.09 fold enrichment (6-mer frequency, TF over GST control) and the binding signal (ETV6) was 1.2 fold enrichment (6-mer frequency, TF over GST control).
